Columns and labels:
Test in all cases: DAPPL (digital affinity profiling via proximity ligation, sequencing); 10 mM Tris-HCl pH 7.5, 50 mM NaCl, 1 mM DTT, 4% glycerol, room temperature, 30 min; GST-TFs on glutathione beads, 16-mer random dsDNA library, 0.1% formaldehyde crosslink after washing; high values mean tight binding
Conditions in all cases: protein: recombinant; tags: N-terminal GST; dsDNA, one strand shown
[1] = target: T1, FLI1 (Homo sapiens, UniProt Q01543 1-452)
T1 sequence: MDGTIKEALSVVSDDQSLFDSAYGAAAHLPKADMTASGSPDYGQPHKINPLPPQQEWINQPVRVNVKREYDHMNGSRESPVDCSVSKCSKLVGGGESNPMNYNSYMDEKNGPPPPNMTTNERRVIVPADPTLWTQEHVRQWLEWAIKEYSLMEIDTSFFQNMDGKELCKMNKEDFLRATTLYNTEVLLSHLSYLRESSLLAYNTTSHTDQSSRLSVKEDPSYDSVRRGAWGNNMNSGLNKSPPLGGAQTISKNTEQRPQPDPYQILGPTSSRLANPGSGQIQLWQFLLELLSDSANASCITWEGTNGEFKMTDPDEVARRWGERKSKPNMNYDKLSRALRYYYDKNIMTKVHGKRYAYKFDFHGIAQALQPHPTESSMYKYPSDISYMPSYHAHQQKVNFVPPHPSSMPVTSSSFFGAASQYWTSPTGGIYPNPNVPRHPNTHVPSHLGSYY
Outline: (§1)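 Binding signal is given per hexamer as its read frequency for a factor divided by its frequency in the tag-only sample. GST-fused human transcription factors were expressed in yeast, captured on glutathione beads, barcoded with DNA and pooled with that sample, then incubated with 200 nmole of a 16-mer random double-stranded DNA library in Tris/NaCl/DTT/glycerol buffer for 30 min at room temperature. The pools were then washed, crosslinked, proximity-ligated, amplified by PCR and sequenced on an Illumina NextSeq500.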

[2] = target: T2, ELK1 (Homo sapiens, UniProt P19419 1-428)
T2 sequence: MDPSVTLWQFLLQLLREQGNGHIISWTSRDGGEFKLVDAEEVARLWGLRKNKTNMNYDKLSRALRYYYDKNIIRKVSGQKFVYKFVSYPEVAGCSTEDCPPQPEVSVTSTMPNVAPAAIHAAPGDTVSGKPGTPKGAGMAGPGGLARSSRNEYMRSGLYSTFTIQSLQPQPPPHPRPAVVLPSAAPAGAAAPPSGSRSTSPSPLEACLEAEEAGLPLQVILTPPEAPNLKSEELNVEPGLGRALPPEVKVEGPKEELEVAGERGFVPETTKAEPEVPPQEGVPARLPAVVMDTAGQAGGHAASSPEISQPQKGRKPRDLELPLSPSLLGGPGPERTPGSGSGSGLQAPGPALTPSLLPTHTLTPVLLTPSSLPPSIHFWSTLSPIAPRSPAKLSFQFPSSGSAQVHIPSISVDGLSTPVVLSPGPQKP
Outline: as §1

[3] = target: T3, GABPA (Homo sapiens, UniProt Q06546 1-454)
T3 sequence: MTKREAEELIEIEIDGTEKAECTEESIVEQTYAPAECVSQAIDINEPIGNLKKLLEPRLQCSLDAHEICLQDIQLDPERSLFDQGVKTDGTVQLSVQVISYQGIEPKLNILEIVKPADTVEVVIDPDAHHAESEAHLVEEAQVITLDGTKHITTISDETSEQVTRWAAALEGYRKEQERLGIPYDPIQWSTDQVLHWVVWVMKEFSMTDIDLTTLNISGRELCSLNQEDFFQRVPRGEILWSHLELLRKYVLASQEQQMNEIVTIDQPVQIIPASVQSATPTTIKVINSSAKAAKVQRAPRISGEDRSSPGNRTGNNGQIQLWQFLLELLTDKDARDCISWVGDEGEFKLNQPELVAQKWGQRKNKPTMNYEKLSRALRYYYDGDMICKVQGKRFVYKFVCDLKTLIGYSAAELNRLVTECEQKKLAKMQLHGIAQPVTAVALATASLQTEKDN
Outline: as §1

[4] = target: T4, ERG (Homo sapiens, UniProt P11308 1-479)
T4 sequence: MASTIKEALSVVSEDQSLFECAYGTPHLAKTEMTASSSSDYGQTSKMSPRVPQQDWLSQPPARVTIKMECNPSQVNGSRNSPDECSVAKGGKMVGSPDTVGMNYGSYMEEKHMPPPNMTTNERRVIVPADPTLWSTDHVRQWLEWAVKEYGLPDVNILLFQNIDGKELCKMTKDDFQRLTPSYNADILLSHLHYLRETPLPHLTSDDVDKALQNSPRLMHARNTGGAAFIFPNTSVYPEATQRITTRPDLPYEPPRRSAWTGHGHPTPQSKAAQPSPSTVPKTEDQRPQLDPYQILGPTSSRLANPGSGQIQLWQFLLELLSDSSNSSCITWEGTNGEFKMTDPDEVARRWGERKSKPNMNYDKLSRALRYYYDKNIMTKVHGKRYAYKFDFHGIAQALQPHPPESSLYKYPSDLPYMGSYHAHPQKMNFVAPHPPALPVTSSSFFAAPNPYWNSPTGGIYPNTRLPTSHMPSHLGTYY
Outline: as §1

[5] = target: ELF1 (Homo sapiens, UniProt P32519 1-619)
Outline: as §1

[6] = target: T5, EHF (Homo sapiens, UniProt Q9NZC4 1-300)
T5 sequence: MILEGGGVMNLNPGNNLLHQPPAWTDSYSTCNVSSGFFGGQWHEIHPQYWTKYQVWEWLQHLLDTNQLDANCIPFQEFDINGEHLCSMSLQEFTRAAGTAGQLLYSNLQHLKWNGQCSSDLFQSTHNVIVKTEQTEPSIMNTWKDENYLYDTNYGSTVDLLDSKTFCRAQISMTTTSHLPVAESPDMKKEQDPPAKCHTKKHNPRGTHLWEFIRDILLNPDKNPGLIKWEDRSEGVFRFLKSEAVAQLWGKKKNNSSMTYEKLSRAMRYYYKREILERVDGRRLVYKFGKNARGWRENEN
Outline: as §1

[7] = target: SPI1 (Homo sapiens, UniProt P17947 1-270)
Outline: as §1

[8] = target: SPIB (Homo sapiens, UniProt Q01892 1-262)
Outline: as §1

[9] = target: T6, ELK3 (Homo sapiens, UniProt P41970 1-407)
T6 sequence: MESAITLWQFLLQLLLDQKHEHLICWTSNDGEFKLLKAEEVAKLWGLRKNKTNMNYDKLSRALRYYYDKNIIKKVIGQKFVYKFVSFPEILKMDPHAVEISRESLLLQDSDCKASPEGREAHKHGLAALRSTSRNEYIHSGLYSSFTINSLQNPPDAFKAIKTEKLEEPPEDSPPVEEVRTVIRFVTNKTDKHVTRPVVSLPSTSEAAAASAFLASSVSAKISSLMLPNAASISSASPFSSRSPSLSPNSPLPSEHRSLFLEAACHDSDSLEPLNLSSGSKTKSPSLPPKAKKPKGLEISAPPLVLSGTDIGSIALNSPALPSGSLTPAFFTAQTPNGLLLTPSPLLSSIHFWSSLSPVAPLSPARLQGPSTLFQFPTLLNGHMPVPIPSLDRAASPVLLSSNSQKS
Outline: as §1

[10] = target: T7, FEV (Homo sapiens, UniProt Q99581 1-238)
T7 sequence: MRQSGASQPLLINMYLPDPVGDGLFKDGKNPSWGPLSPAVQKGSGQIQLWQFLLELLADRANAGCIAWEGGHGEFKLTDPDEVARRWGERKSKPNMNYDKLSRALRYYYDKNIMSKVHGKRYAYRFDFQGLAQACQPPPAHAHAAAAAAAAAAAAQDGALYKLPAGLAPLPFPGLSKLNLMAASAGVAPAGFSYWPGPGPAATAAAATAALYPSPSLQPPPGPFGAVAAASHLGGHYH
Outline: as §1

[11] = target: ETV5 (Homo sapiens, UniProt P41161 1-510)
Outline: as §1

[12] = target: T8, SPIC (Homo sapiens, UniProt Q8N5J4 1-248)
T8 sequence: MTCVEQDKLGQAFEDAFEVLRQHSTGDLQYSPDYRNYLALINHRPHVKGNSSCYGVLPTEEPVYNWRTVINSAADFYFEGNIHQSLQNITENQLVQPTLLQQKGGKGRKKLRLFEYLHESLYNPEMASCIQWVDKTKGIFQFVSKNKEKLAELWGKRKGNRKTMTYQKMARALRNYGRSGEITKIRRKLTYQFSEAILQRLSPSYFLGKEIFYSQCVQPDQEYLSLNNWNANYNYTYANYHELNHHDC
Outline: as §1

[13] = target: ELF4 (Homo sapiens, UniProt Q99607 1-663)
Outline: as §1

[14] = target: T9, ELK4 (Homo sapiens, UniProt P28324-2 1-405)
T9 sequence: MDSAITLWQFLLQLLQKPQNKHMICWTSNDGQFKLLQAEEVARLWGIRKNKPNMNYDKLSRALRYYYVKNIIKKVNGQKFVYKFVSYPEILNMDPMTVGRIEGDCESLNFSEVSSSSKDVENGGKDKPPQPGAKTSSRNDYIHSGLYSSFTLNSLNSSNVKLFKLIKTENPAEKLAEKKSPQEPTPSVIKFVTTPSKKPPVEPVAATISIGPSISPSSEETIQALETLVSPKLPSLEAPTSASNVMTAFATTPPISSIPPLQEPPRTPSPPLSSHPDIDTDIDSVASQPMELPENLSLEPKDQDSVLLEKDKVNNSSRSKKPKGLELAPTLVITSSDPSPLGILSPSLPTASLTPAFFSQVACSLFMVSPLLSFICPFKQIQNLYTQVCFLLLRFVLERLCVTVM
Outline: as §1

[15] = target: T10, ETV2 (Homo sapiens, UniProt O00321 1-342)
T10 sequence: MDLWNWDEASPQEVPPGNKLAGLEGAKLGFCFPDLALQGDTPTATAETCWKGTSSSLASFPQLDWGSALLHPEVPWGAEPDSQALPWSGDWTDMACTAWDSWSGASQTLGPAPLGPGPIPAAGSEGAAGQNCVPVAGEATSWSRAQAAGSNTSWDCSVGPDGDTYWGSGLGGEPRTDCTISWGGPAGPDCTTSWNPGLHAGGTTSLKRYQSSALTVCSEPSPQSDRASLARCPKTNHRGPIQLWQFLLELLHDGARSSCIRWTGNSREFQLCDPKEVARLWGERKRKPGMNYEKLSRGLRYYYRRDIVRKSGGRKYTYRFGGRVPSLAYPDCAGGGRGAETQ
Outline: as §1

[16] = target: T11, ELF3 (Homo sapiens, UniProt P78545 1-371)
T11 sequence: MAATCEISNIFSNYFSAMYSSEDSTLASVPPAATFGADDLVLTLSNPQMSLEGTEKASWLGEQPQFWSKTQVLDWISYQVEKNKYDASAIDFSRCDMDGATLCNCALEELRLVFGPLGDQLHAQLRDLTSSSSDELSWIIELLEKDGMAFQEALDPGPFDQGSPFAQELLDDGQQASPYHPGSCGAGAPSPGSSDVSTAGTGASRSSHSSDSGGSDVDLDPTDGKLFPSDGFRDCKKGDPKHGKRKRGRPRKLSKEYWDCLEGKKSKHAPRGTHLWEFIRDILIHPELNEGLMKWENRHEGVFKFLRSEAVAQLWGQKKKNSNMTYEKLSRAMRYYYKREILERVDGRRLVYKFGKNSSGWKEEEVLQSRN
Outline: as §1

[17] = target: ETV1 (Homo sapiens, UniProt P50549 1-477)
Outline: as §1

Chain of ETV1 (P50549 whole entry): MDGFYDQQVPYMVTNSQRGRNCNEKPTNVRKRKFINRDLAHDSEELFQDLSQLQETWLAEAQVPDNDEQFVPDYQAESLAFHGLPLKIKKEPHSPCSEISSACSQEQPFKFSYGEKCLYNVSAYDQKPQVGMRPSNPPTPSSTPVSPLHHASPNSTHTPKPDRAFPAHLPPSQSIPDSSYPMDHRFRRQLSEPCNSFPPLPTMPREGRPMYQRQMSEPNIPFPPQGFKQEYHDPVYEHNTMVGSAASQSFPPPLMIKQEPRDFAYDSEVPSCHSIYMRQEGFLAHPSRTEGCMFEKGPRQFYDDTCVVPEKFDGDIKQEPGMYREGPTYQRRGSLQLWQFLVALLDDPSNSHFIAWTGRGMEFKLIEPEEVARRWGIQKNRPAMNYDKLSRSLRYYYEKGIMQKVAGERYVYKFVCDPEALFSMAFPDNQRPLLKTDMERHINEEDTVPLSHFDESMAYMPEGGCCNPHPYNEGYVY
Chain of SPIB (Q01892 whole entry): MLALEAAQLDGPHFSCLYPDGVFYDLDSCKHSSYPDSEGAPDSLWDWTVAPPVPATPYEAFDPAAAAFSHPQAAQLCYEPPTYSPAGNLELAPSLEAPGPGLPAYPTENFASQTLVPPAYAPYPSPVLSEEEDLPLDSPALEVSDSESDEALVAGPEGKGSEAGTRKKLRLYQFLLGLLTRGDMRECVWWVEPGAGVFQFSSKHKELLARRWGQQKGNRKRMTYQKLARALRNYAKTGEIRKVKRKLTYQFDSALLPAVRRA
Chain of ELF1 (P32519 whole entry): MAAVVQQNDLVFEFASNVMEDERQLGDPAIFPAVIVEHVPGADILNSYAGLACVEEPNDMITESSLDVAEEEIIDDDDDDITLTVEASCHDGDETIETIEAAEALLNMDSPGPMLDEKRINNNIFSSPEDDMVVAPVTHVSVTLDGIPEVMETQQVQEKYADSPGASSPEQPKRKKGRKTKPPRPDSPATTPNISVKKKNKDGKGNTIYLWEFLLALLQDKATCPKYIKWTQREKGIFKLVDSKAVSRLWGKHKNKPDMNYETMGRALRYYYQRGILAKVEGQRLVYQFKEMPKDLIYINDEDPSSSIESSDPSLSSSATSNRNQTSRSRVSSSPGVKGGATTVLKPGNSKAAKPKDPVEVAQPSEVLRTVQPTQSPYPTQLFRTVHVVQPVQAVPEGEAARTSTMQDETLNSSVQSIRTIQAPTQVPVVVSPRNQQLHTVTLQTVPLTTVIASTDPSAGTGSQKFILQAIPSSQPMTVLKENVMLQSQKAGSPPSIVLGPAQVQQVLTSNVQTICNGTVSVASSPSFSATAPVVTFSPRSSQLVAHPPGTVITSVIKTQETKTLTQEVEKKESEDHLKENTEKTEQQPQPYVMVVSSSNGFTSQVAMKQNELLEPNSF
Chain of ELF4 (Q99607 whole entry): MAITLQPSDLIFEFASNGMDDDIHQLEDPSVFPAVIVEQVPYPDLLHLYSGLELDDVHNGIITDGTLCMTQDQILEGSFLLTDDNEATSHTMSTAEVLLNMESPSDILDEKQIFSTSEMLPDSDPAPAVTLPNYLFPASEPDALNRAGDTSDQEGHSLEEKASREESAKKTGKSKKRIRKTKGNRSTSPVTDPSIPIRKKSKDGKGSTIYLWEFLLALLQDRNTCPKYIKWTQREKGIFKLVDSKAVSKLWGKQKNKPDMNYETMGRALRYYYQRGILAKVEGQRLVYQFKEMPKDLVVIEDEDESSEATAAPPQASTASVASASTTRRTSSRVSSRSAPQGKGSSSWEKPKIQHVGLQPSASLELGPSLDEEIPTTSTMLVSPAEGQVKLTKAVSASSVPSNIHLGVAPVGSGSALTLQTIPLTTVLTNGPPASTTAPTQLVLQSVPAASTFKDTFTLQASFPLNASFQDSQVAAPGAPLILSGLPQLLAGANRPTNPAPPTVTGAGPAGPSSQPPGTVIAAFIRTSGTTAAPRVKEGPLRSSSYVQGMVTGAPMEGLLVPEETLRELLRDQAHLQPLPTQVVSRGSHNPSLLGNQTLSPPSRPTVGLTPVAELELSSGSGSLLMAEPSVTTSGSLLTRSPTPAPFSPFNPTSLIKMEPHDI
Chain of ETV5 (P41161 whole entry): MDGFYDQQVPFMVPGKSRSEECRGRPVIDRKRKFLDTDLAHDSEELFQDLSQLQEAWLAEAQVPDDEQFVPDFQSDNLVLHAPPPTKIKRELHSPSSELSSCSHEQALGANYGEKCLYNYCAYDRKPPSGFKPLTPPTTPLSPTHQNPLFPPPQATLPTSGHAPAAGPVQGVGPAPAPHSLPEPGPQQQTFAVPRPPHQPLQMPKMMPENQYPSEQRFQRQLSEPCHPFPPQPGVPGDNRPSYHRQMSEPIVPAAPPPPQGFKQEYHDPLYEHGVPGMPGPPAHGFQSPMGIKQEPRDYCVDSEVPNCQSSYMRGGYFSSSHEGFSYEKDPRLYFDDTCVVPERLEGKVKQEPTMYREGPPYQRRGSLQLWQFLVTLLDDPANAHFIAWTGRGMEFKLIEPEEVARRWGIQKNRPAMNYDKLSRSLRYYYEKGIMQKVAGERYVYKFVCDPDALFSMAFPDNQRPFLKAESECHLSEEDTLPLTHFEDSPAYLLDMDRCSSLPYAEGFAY

## ACAGGA
[1]
  binding signal: 1.15 fold enrichment (6-mer frequency, TF over GST control)
[2]
  binding signal: 1.08 fold enrichment (6-mer frequency, TF over GST control)
[3]
  binding signal: 1.13 fold enrichment (6-mer frequency, TF over GST control)
[4]
  binding signal: 1.22 fold enrichment (6-mer frequency, TF over GST control)
[5]
  binding signal: 1.04 fold enrichment (6-mer frequency, TF over GST control)
[6]
  binding signal: 1.12 fold enrichment (6-mer frequency, TF over GST control)
[7]
  binding signal: 1.34 fold enrichment (6-mer frequency, TF over GST control)
[8]
  binding signal: 1.22 fold enrichment (6-mer frequency, TF over GST control)
[9]
  binding signal: 1.04 fold enrichment (6-mer frequency, TF over GST control)
[10]
  binding signal: 1.18 fold enrichment (6-mer frequency, TF over GST control)
[11]
  binding signal: 1.19 fold enrichment (6-mer frequency, TF over GST control)
[12]
  binding signal: 1.07 fold enrichment (6-mer frequency, TF over GST control)
[13]
  binding signal: 1.04 fold enrichment (6-mer frequency, TF over GST control)
[14]
  binding signal: 1.04 fold enrichment (6-mer frequency, TF over GST control)
[15]
  binding signal: 1.06 fold enrichment (6-mer frequency, TF over GST control)
[16]
  binding signal: 1.15 fold enrichment (6-mer frequency, TF over GST control)
[17]
  binding signal: 1.16 fold enrichment (6-mer frequency, TF over GST control)
